From PubChem BioAssay
Active and inactive are the calls of the source. Unless noted, no rule for the calls is given here.

Legend:
[1] = resazurin metabolic signal in HepG2 cells – cell-based, resazurin fluorescence, 24 h, PK04 Diversity Set, profiling panel (AID 1172); details: HepG2 viability, higher = more signal; also: test concentration not given here
[2] = budding yeast growth changes without added modifier – OD600, strain BY4716, 24 h, basal condition, primary screen (AID 1173); details: S. cerevisiae BY4716 growth, OD600, 24 h; higher = more signal, called active from +8 up or from −8 down
[3] = viability profiling in MM1S myeloma cells – cell-based, resazurin fluorescence, basal, 24 h, PK04 Diversity Set, profiling panel (AID 1174); details: higher = more signal, called active from +8 up or from −8 down;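 also: MM1S multiple myeloma cell line; test concentration not given here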
[4] = target: Dihydroorotate dehydrogenase (quinone), mitochondrial (Plasmodium falciparum (isolate 3D7)) (UniProt Q08210); assay: inhibition of P. falciparum DHODH – biochemical, C-terminal His tag, absorbance 600 nm, primary screen (AID 1175); details: PfDHODH enzyme, DCIP absorbance 600 nm; higher = more signal, called active from +8 up or from −8 down;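 also: recombinant parasite enzyme with a five histidine tag at its C terminus; test concentration not given here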
Chain of Dihydroorotate dehydrogenase (quinone), mitochondrial (Plasmodium falciparum (isolate 3D7)) (Q08210 whole entry, looked up): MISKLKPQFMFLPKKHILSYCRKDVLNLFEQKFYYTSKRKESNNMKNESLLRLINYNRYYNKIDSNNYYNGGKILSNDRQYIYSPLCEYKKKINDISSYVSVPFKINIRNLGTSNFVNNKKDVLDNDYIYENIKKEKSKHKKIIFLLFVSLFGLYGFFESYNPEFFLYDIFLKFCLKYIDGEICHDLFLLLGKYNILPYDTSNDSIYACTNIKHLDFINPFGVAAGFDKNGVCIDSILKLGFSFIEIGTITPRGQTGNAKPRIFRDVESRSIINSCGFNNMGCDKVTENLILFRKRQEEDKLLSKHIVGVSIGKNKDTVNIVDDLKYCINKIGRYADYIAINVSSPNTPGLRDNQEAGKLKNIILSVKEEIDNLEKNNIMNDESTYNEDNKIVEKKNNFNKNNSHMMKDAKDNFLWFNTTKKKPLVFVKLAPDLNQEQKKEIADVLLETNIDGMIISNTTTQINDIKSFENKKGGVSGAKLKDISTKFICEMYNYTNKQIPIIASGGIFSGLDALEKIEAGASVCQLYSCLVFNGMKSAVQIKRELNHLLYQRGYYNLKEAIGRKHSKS

[5] = inhibition of PAO1 biofilm formation – strain PAO1, LB-PBS medium, absorbance 600 nm, primary screen (AID 1176); also: test concentration not given here; details: P. aeruginosa PAO1 growth/biofilm, A600, 12 h; higher = more signal
[6] = growth modulation of vineyard yeast isolate – strain RM11-1a, OD600, basal, 24 h, primary screen (AID 1177);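 also: cultures grown under basal conditions with no added stressor; test concentration not given here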; details: S. cerevisiae RM11-1a growth, OD600, 24 h; higher = more signal, called active from +8 up or from −8 down
[7] = growth of efflux-deficient E. coli DRC39 – strain DRC39, OD650, 24 h, E. coli filamentation inducers, primary screen (AID 1178);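 also: growth measured as culture turbidity by optical density at 650 nm; test concentration not given here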; details: E. coli DRC39 acrAB, higher = more signal, called active from +8 up or from −8 down
[8] = growth of efflux-deficient E. coli DRC39 – strain DRC39, OD650, 48 h, E. coli filamentation inducers, primary screen (AID 1179);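 also: screen aims at cell division blockers that make cells filament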; details: E. coli DRC39 delta-acrAB growth, higher = more signal, called active from +8 up or from −8 down
[9] = viability profiling in RPMI8226 myeloma cells – cell-based, resazurin fluorescence, basal, 24 h, PK04 Diversity Set, profiling panel (AID 1180); details: higher = more signal;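 also: RPMI8826 multiple myeloma cell line at 5000 cells per well; test concentration not given here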
[10] = target: E3 ubiquitin-protein ligase XIAP (Homo sapiens) (UniProt P98170); assay: small molecules binding XIAP protein – biophysical, small-molecule microarray, fluorescence 635 nm, primary screen (AID 1181); details: higher = more signal;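 also: score merges 667 nm emission and signal to noise over triplicate slides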
Chain of E3 ubiquitin-protein ligase XIAP (Homo sapiens) (P98170 whole entry, looked up): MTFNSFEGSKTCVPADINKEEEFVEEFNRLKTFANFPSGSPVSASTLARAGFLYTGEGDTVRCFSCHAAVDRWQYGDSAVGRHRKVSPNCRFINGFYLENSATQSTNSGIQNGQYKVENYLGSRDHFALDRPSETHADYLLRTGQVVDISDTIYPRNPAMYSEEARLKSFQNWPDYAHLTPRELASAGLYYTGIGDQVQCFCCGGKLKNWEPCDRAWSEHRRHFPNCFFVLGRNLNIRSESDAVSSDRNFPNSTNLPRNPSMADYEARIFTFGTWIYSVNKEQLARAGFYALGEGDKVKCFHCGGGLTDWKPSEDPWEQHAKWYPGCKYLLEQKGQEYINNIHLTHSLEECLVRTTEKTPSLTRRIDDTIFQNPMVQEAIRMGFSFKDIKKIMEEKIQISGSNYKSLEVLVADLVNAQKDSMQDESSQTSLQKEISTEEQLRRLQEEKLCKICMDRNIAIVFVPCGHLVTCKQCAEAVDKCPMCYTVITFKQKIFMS

Row | Structure (SMILES) | z-score [1] | z-score [2] | z-score [3] | composite z-score [4] | z-score [5] | z-score [6] | z-score [7] | z-score [8] | z-score [9] | composite z-score [10]
1 | COc1cc(NN2C(C(O)c3ccco3)C=CC3C(=O)N(C)C(=O)C32)cc(OC)c1OC (stereo not given) | -1.41 | 0.753 (inactive) | -1.76 (inactive) | -0.139 (inactive) | 0.711 (inactive) | 0.322 (inactive) | -1.02 (inactive) | -0.941 (inactive) | -1.98 | 0.391
2 | COCCOC(=O)N1C(=O)[C@@]2(c3cc(C#CC4(O)CCCCCC4)ccc31)[C@H](c1ccc(O)cc1)N1[C@H](c3ccccc3)[C@H](c3ccccc3)OC(=O)[C@H]1[C@@H]2C(=O)N1CCN(c2ncccn2)CC1 | 0.0439 | -0.31 (inactive) | -0.705 (inactive) | 0.244 (inactive) | 0.654 (inactive) | 0.326 (inactive) | -0.462 (inactive) | 0.0188 (inactive) | -0.528 | 0.0487
3 | C=C(/C(=C/C[C@H](OC(C)=O)c1ccc(CO)o1)c1cnc2ccccc2c1)C(C)C | 0.523 | -0.269 (inactive) | -0.575 (inactive) | -7.07 (inactive) | 0.898 (inactive) | 0.376 (inactive) | 0.307 (inactive) | -0.219 (inactive) | -0.659 | -0.0095
4 | CCCCCCCCCC(O)C1C=CC2C(=O)N(c3ccccc3)C(=O)C2N1Nc1cc(OC)c(OC)c(OC)c1 (stereo not given) | -2.66 | 0.953 (inactive) | -4.42 (inactive) | -0.474 (inactive) | 0.711 (inactive) | 0.27 (inactive) | -1.57 (inactive) | -1.75 (inactive) | -4.03 | 0.176
5 | COc1cc2c(cc1O)C(c1cccs1)N(Cc1cc3c(cc1Br)OCO3)CC2 (stereo not given) | -0.608 | -1.4 (inactive) | -0.511 (inactive) | -1.88 (inactive) | -0.227 (inactive) | 0.488 (inactive) | -0.284 (inactive) | -1 (inactive) | -1.59 | 0.483
6 | COc1ccc(C#Cc2ccc3c(c2)[C@]2(C(=O)N3)[C@H](c3ccc(OCCO)cc3)N3[C@H](c4ccccc4)[C@H](c4ccccc4)OC(=O)[C@H]3[C@@H]2C(=O)NC[C@H](O)c2ccccc2)cc1 | 0.0814 | 3.07 (inactive) | -0.883 (inactive) | -18.4 (active) | 2.34 (inactive) | 4.84 (inactive) | 0.595 (inactive) | 0.863 (inactive) | -1.08 | 0.18
7 | O=C1OCCC=C[C@H]2OC34C=CCN(c5ccc6ccccc6c5)C(=O)[C@H]3N(CCCO)C(=O)[C@@H]4C12 (stereo not given in full) | -0.0412 | -0.129 (inactive) | -0.284 (inactive) | -0.286 (inactive) | -0.385 (inactive) | 0.393 (inactive) | -0.127 (inactive) | -0.611 (inactive) | -0.496 | 0.158
8 | COC(=O)[C@]1(CCS(=O)(=O)c2ccccc2)N=C(c2ccc(OCCCO)cc2)O[C@@H]1c1ccccc1N=[N+]=[N-] | -1.28 | 0.141 (inactive) | -3.19 (inactive) | 1.02 (inactive) | 0.963 (inactive) | 2.53 (inactive) | 0.548 (inactive) | -0.718 (inactive) | -2.26 | -0.0502
9 | COC(=O)[C@@]1(Cc2ccccc2)[C@H]2c3cc(C(=O)N4CCCC4)n(CCc4ccccn4)c3C[C@H]2CN1C(=O)c1ccccc1 | 0.281 | 1.3 (inactive) | -0.454 (inactive) | -0.105 (inactive) | -0.126 (inactive) | 0.23 (inactive) | -0.413 (inactive) | -0.906 (inactive) | 0.157 | 0.293
10 | CC(=O)NCCCC[C@@H]1NC(=O)[C@@H]2C[C@H](C(=O)NCCCCCN)[C@H](c3ccc(O)cc3)N2C1=O | -0.714 | -0.12 (inactive) | 0.707 (inactive) | 0.143 (inactive) | 0.0094 (inactive) | -0.0659 (inactive) | -0.139 (inactive) | -0.515 (inactive) | 0.0794 | 0.492
11 | CCCC=C(CCC)[C@@H](NC(=O)C(C)(C)C)c1ccc(C(=O)OC)cc1 | 1.35 | 1.3 (inactive) | -0.0387 (inactive) | 0.0907 (inactive) | 0.122 (inactive) | 1.17 (inactive) | -0.187 (inactive) | 0.0571 (inactive) | -0.0244 | -0.34
12 | C=C(COC)C(=O)CC[C@@H](OC(C)=O)c1cccc(OCCO)c1 | -0.434 | 0.823 (inactive) | -0.0743 (inactive) | 0.0704 (inactive) | -0.329 (inactive) | 1.17 (inactive) | 0.858 (inactive) | 0.503 (inactive) | -0.929 | -0.263
13 | C=CCC(OC(C)=O)[C@@H]1[C@@H](N(Cc2ccc(-c3cccc(C(F)(F)F)c3)o2)C(=O)c2ccc(-c3ccccc3)cc2)c2cc(OCCCO)ccc2N1C(=O)Cc1ccc2ccccc2c1 (stereo not given in full) | 0.0839 | 0.915 (inactive) | -0.115 (inactive) | 0.306 (inactive) | 0.338 (inactive) | 0.805 (inactive) | 0.0952 (inactive) | 0.119 (inactive) | 0.322 | -0.17
14 | CCOC(=O)C[C@H]1[C@H](OC(=O)c2ccccc2-c2ccccc2)[C@@H](NC(=O)c2ccc3ccccc3c2)c2cc(OCCCO)ccc2N1C(=O)c1ccccc1 | -0.655 | 0.264 (inactive) | 0.0324 (inactive) | 0.198 (inactive) | -0.341 (inactive) | 0.874 (inactive) | 0.547 (inactive) | 0.203 (inactive) | 0.225 | -0.0988
15 | NC(=O)NCC#Cc1ccc2c(c1)[C@]1(C(=O)N2)[C@H](C(=O)N2CCN(c3ncccn3)CC2)[C@H]2C(=O)O[C@H](c3ccccc3)[C@H](c3ccccc3)N2[C@@H]1c1ccc(O)cc1 | -0.727 | 1.14 (inactive) | -0.234 (inactive) | -2.21 (inactive) | 1.16 (inactive) | 0.939 (inactive) | -0.192 (inactive) | -0.15 (inactive) | -1.36 | -0.0577
16 | NC(=O)NCC#Cc1ccc2c(c1)[C@]1(C(=O)N2)[C@H](c2ccccc2OCCO)N2[C@H](c3ccccc3)[C@H](c3ccccc3)OC(=O)[C@H]2[C@@H]1C(=O)O | 1.87 | -0.462 (inactive) | 0.877 (inactive) | -1.96 (inactive) | -0.0199 (inactive) | -0.246 (inactive) | 0.614 (inactive) | -0.727 (inactive) | 0.327 | -0.287
17 | CCOC(=O)C[C@H]1[C@H](OC(=O)c2cc3ccccc3oc2=O)[C@@H](NC(=O)c2ccc3ccccc3n2)c2cc(OCCCO)ccc2N1C(=O)Cc1ccc(OC)cc1 | 1.16 | -0.105 (inactive) | -0.76 (inactive) | -0.543 (inactive) | -1 (inactive) | 0.796 (inactive) | 0.662 (inactive) | 0.0535 (inactive) | -0.284 | -0.173
18 | CC(C)C(CO)N1C(=O)[C@@H]2C3C(=O)OCCC/C=C\[C@H]3OC23C=CCN(c2ccc4ccccc4c2)C(=O)[C@@H]13 (stereo not given in full) | -0.507 | 0.267 (inactive) | -0.235 (inactive) | -0.42 (inactive) | -0.292 (inactive) | -0.259 (inactive) | -0.275 (inactive) | -0.24 (inactive) | -0.344 | 0.683
19 | COc1cc2c(cc1O)C(c1ccc(CN3CCCC3)cc1)N(Cc1cc3c(cc1Br)OCO3)CC2 (stereo not given) | 0.686 | -0.714 (inactive) | -1.44 (inactive) | -0.296 (inactive) | -0.0218 (inactive) | -0.365 (inactive) | -1.36 (inactive) | -1.01 (inactive) | 0.174 | -0.123
20 | C=CCC(OC(C)=O)[C@@H]1[C@@H](N(Cc2ccc(-c3ccccc3)cc2)C(=O)c2ccc(-c3ccccc3)cc2)c2cc(OCCCO)ccc2N1C(=O)c1ccc2ccccc2c1 (stereo not given in full) | -0.723 | 0.416 (inactive) | 0.149 (inactive) | -0.746 (inactive) | 0.35 (inactive) | -0.583 (inactive) | -0.91 (inactive) | -0.756 (inactive) | -0.205 | 0.0423
21 | COc1ccc(CCNC(=O)[C@@H]2c3ccccc3C(=O)N(C3CCCCC3)[C@H]2c2ccc(CO)cc2)cc1 | -0.0966 | 0.162 (inactive) | -0.298 (inactive) | 0.77 (inactive) | 1.32 (inactive) | 0.726 (inactive) | -0.712 (inactive) | -1.39 (inactive) | 0.978 | -0.0349
22 | C=CC[C@]1(C(=O)N2CCOCC2)COC(c2ccc(OCCCO)cc2)=N1 | 1.31 | -1.37 (inactive) | 0.574 (inactive) | -0.214 (inactive) | 0.124 (inactive) | -0.19 (inactive) | 0.904 (inactive) | 0.46 (inactive) | 0.0543 | 0.0055
23 | CN(C)C(=O)[C@]1(Cc2ccccc2CN=[N+]=[N-])N=C(c2ccc(OCCCO)cc2)O[C@@H]1c1ccccc1 | 0.747 | -0.948 (inactive) | -0.535 (inactive) | -0.366 (inactive) | -0.137 (inactive) | 0.787 (inactive) | 0.294 (inactive) | -0.296 (inactive) | -1.16 | -0.127
24 | C=C[C@@H](OC)[C@H](OC(=O)Nc1ccc(OC)cc1)c1ccc(O)c(F)c1 | -0.902 | -6.91 (inactive) | -0.967 (inactive) | -1.1 (inactive) | 0.741 (inactive) | -0.175 (inactive) | 0.146 (inactive) | -0.355 (inactive) | -0.877 | 0.252
25 | CCOC(=O)C[C@H]1[C@H](OC(=O)c2ccc(-c3ccccc3)cc2)[C@@H](NC(=O)CC(C)C)c2cc(OCCCO)ccc2N1C(=O)c1ccc2ccccc2n1 | 1 | -0.677 (inactive) | 0.722 (inactive) | -1.31 (inactive) | -0.382 (inactive) | -0.248 (inactive) | 0.102 (inactive) | 0.327 (inactive) | 0.517 | -0.134
26 | CCOC(=O)C[C@H]1[C@H](OC(=O)c2ccc(C(=O)c3ccccc3)cc2)[C@@H](NC(=O)c2ccc3ccccc3n2)c2cc(OCCCO)ccc2N1C(=O)Cc1ccc(OC)cc1 | -0.0031 | 1.03 (inactive) | 0.0487 (inactive) | -0.0608 (inactive) | -0.75 (inactive) | 0.0192 (inactive) | -2.25 (inactive) | -2.31 (inactive) | 0.131 | -0.0961
